# Measurements reported in the supplement of paper PMC4466236.
# The full ranking holds about 33,000 sequences; the median of “E-score (dimensionless, -0.5 to 0.5)” is about -0.058, and the highest 2% start at about 0.35. What follows is part of a selection rich in the highest values, with near analogues and random picks from the rest.
# System: MvaT
# Assay: PBM 8-mer E-score (mean of HK and ME arrays) (E-score (dimensionless, -0.5 to 0.5)); higher = stronger relative binding preference
# Procedure: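 Protein binding microarray: GST-tagged full-length MvaT (P. aeruginosa PAO1) bound to two universal double-stranded 60-mer arrays (ME and HK), each with a constant 25-mer primer and a variable 35-mer region covering all 8-mers. The 8-mer E-score (rank-based, range -0.5 to 0.5, >0.45 = specific binding) is the mean of the two arrays.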
row,Sequence,PBM 8-mer E-score
1,AGGGGGAG,-0.246
2,CTTAAATA,0.337
3,AACTTTAA,0.385
4,GGTCCTCA,-0.193
5,ACTGTAAC,0.246
6,ACTTGGAC,0.0426
7,AGACGAAC,-0.107
8,CCTATAAC,0.186
9,GGGAACAC,-0.198
10,CGCTTAGA,-0.0246
11,AAACTTAC,0.306
12,GCGATAGC,-0.262
13,AGATATAA,0.373
14,AAAATTTG,0.221
15,GTAAGTAA,0.207
16,TGTAAAAA,0.208
17,CAGTATAG,0.0504
18,GATCGTGA,-0.153
19,CTAAATTA,0.336
20,AGCATATC,-0.0071
21,AAAGTTTC,0.296
22,GACCATAA,-0.0261
23,AGACCATA,0.00218
24,AAACTATC,0.301
25,TGTCCCAA,0.187
26,ATAATTTC,0.386

row,Sequence,PBM 8-mer E-score
1,AAATACTC,0.207
2,GTATGTTA,0.288
3,GAATAATC,0.188
4,ATGCTCTA,-0.124
5,AGTAAATA,0.361
6,TACGCACA,0.0888
7,TTATTAAA,0.409
8,GAGCCGAC,-0.262
9,TAATCTAA,0.292
10,GTATAAGA,0.278
11,ATTTGGAA,0.0956
12,AAACTTTA,0.357
13,ATTTTACA,0.371
14,AAGTAGGT,0.0927
15,ATTTAAAT,0.474
16,ATATTATC,0.439
17,AGAATAAT,0.411
18,CGAAAGTC,-0.0957
19,TAAACTTA,0.352
20,AGTTTAAG,0.257
21,GATTACAA,0.188
22,ACGTTGAT,0.0529
23,ATACACTC,0.143
24,AGGGCATG,-0.207
25,CTCCACTC,-0.232
26,CTCGCCTA,0.0159

row,Sequence,PBM 8-mer E-score
1,CATAATGC,0.111
2,AGTCCAAT,0.0865
3,GGATTTTA,0.112
4,CTTTTGGC,-0.0767
5,GAGCGTAC,-0.233
6,CCGTGCGA,-0.193
7,AGGCTGAT,-0.0817
8,GCTATATA,0.402
9,ATATTATA,0.477
10,ACATATAC,0.287
11,ATCTGTGA,-0.0144
12,AACCGCTC,-0.22
13,ATAATATC,0.437
14,AAAATATT,0.435
15,GATATACA,0.205
16,AATATGAT,0.345
17,ATATTTTA,0.43
18,CAGATTAA,0.137
19,CATATTGA,0.264
20,ACTAGGCT,-0.105
21,CTGTTTCA,-0.122
22,AAATTACG,0.256
23,ATTACTCG,0.169
24,ACATTTAG,0.177
25,GTGACCCA,-0.143
26,ACAAATAG,0.268

row,Sequence,PBM 8-mer E-score
1,GATTGTTA,0.204
2,ATGCATAG,-0.0132
3,AAAAAGGT,-0.0123
4,CTAAGTCA,-0.101
5,ACGGTTTC,-0.215
6,ATACAATG,0.204
7,CACTTGCA,-0.05
8,TAGTTTAA,0.398
9,CAAATTAA,0.286
10,GGAAGTTA,0.227
11,AATAAAGA,0.344
12,ACTTAATG,0.287
13,ATATATGC,0.424
14,CGTTATAA,0.39
15,CGTATTAC,0.17
16,AAGAAGAC,-0.0906
17,GGTTTATA,0.242
18,CTCATAAG,-0.122
19,CTTCCCCC,-0.176
20,CCGGATAC,-0.146
21,GTTTATAA,0.383
22,CTTTAGAC,0.0841
23,AATAATGC,0.384
24,CTTAATTC,0.281
25,AATAGACC,0.00124
26,AAGTACTA,0.257

row,Sequence,PBM 8-mer E-score
1,ATGTCCTG,-0.157
2,AGGTTAAA,0.0501
3,ATTAGCAC,0.0511
4,ATATGTCG,0.22
5,AAAATTGT,0.269
6,ACTATAAG,0.273
7,GTATATGA,0.245
8,ATTGGTAC,0.139
9,TCCAGGCA,-0.215
10,GCGACTCC,-0.217
11,AATTGAGA,0.0559
12,GGTATTTA,0.27
13,GCCATCGC,-0.219
14,CTTTATAC,0.264
15,CCCGGCGA,-0.269
16,AAATTTGT,0.264
17,ATCGAATC,-0.0636
18,CAGCTCGG,-0.199
19,GTTTTAAA,0.282
20,AGTATTTC,0.207
21,AGTTAAGG,0.135
22,CATTTTCG,0.126
23,GTTTCACA,-0.00657
24,CAATATGG,0.156
25,CCAATATA,0.367
26,CCATACGC,-0.202

row,Sequence,PBM 8-mer E-score
1,ACTTTTAT,0.363
2,ACAATAAT,0.401
3,AAAAATCA,0.0153
4,AGCCCTAT,-0.14
5,TCTAGGCA,-0.16
6,ACGAGTAC,0.047
7,CAATTAAG,0.24
8,CAATTATG,0.329
9,ACCTTGCG,-0.0997
10,ATGTTAAT,0.39
11,ATTAATTG,0.391
12,AATATAGC,0.343
13,AAACATAA,0.371
14,CGCACCCC,-0.26
15,AAGTCGAT,-0.0445
16,CCGGCTAC,-0.217
17,AACTCGGT,-0.0107
18,ACAATATA,0.425
19,GCATATAC,0.311
20,AAACATAC,0.284
21,TTGGAAAA,0.114
22,TCGTTAAA,0.156
23,AAGTATAG,0.167
24,GCTATAAC,0.13
25,GCTAATCA,0.0157
26,GGGTAACC,-0.246

row,Sequence,PBM 8-mer E-score
1,ACAATTAC,0.319
2,ATAAAAAT,0.293
3,AAAAGTTA,0.371
4,GATACTAA,0.213
5,TATAATCA,0.389
6,ACATGTAC,0.243
7,CTAATAAG,0.213
8,TGAATTAA,0.376
9,GAATCAAA,0.13
10,GCAATAAA,0.214
11,GAATATCA,0.209
12,ATGTTTAG,0.212
13,CGAATAAA,0.254
14,ACTATTAG,0.26
15,GACAAATC,-0.0221
16,ATTATATG,0.416
17,ATGTATAA,0.35
18,AATTATTA,0.438
19,CACCTAAG,-0.143
20,ACTGGATA,0.12
21,CGTTATAG,0.2
